Assay results reported in PubChem BioAssay AID504832 (National Center for Advancing Translational Sciences (NCATS), 2011).
The whole screen tested about 310,000 compounds, of which about 18,000 (5.8%) were called active. About 22% were inconclusive and are not listed. The sample holds actives, similar compounds and a random draw of the others, so the mix is not that of the screen. A number with no mark means an inactive call. Calls come from the whole dose curve; as a rule, active = well fitted inhibition curve with a large enough effect; inconclusive = small, poorly fitted or top-dose-only effect, or another doubt; inactive = no such curve, though single readings can be large or run the other way.

test: Primary qHTS for delayed death inhibitors of the malarial parasite plastid, 48 hour incubation; conditions: P. falciparum luciferase growth in erythrocytes; series mostly up to 28.7 µM; activity change, negative = inhibition: at the top concentration
How it was run: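 Growth was read as firefly luciferase luminescence after a 48 h, 37 C, 5% CO2 exposure of compounds to reporter-bearing P. falciparum cultures (0.1% parasitemia, 2% hematocrit final) in Albumax-supplemented RPMI 1640.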
% is set by controls: 0 for no effect and ±100 for the full control effect; potency is the fitted concentration of half-maximal effect.

Row | SMILES | activity change, negative = inhibition | Potency
1 | CC(C)C(NC(=O)c1c(F)cccc1F)C(=O)NCc1ccncc1 (stereo unspecified) | 7.76% | –
2 | CC(=O)N1CCc2cc(S(=O)(=O)NC3CCCCC3)ccc21 | -10.2% | –
3 | O=S(=O)(c1ccccc1)N1CCC(c2ccccc2)CC1 | -4.53% | –
4 | CN(C)C(=O)N=NC(=O)N(C)C | 31.1% | –
5 | O=C(CCNC(=O)C1CCN(S(=O)(=O)c2ccccc2)CC1)NC1CC1 | 14.5% | –
6 | COc1ccc(CCNC2=C(Cl)C(=O)N(Cc3ccccc3)C2=O)cc1OC | – | 11.7 µM (active)
7 | Cn1nnnc1SCc1cc(=O)[nH]c2ccccc12 | 10.9% | –
8 | O=C(NNS(=O)(=O)c1ccc(F)cc1)C1CCCCC1 | 9.65% | –
9 | COc1ccc(-c2noc(C(C)NS(=O)(=O)c3ccc(NC(C)=O)cc3)n2)cc1 (stereo unspecified) | -9.21% | –
10 | COc1ccc(C(=O)N2CCN(c3ccc(C(C)=O)cc3F)CC2)cc1S(=O)(=O)NC1CC1 | 17.8% | –
11 | CC(C)(C)NC(=O)C(c1ccncc1)N(C(=O)CNC(=O)c1ccco1)c1ccc2c(c1)OCO2 (stereo unspecified) | 2.89% | –
12 | O=C(N/N=C/c1ccoc1)c1ccc(Cl)cc1Cl | 5.69% | –
13 | CCOC(=O)C1C(c2ccc(O)cc2)NC(=O)NC1(O)C(F)(F)F (stereo unspecified) | -15.2% | –
14 | CC1=NCCN1S(=O)(=O)c1cccc([N+](=O)[O-])c1 | 58.3% | –
15 | O=C(NCc1ccc2c(c1)OCO2)c1cc(F)c(F)cc1Cl | 65.5% | –
16 | CCCCSCCCNC(=O)C1CCC(CNS(=O)(=O)c2ccc(NC(C)=O)cc2)CC1 (stereo unspecified) | 0% | –
17 | O=C(NC(=S)N1CCCCC1c1cccnc1)c1ccccc1 (stereo unspecified) | 0.637% | –
18 | Cc1ccc2c(c1)N(CC(=O)NCC1CCCO1)C(=O)CO2 (stereo unspecified) | 4.3% | –
19 | O=C(COc1ccccc1)Nc1cc2c3c(c1)CC(=O)N3CCC2 | 17.9% | –
20 | CCc1ccc(NC(=O)C(=O)NNC(=O)c2cccs2)cc1 | 74.2% | –
21 | CC1(C)O[C@@H]2[C@H](O1)[C@@H](COS(=O)(=O)O)O[C@H]2n1cnc2c(=O)[nH]cnc21 | 40.8% | –

Row | SMILES | activity change, negative = inhibition | Potency
22 | CCOc1cc(C(C(=O)NCC2CCCO2)N(C(=O)Cn2nnc3ccccc32)c2cccc(OC)c2)ccc1O (stereo unspecified) | -23.6% | –
23 | CCS(=O)(=O)N1CCCC(C(=O)NCc2ccc(C)cc2)C1 (stereo unspecified) | -10.9% | –
24 | CC(C)(C)OC(=O)N1CCC(NC(=O)c2[nH]cnc2C(=O)N[C@@H](Cc2ccccc2)C(=O)OCc2ccccc2)CC1 | – | 0.928 µM (active)
25 | CC(C)NC(=O)C(c1ccc(F)cc1)N(C(=O)CCC(=O)Nc1ccccn1)c1ccccc1F (stereo unspecified) | 20.9% | –
26 | COc1cc(C(=S)N2CCOCC2)cc(OC)c1OC(=O)c1ccc([N+](=O)[O-])cc1[N+](=O)[O-] | 34.1% | –
27 | O=C(Cc1cccs1)NCc1cccc(C(F)(F)F)c1 | 0.71% [at 0.00184 µM] | –
28 | O=C(Nc1ccc(S(=O)(=O)N2CCCCC2)cc1)C1CCN(C(=O)c2ccc(F)cc2)CC1 | – | 9.28 µM (active)
29 | CCOc1ccc(CNC(=O)CCC(=O)N2CCSc3ccccc32)cc1 | 10.3% | –
30 | Cc1c(Cl)cccc1NC(=S)N(Cc1ccccc1)Cc1cccnc1 | – | 10.4 µM (active)
31 | Cc1sc2ncnc(N3CCC(C(=O)NNC(=O)c4ccc(F)cc4)CC3)c2c1C | – | 11.7 µM (active)
32 | CN(Cc1ccccc1)C(=O)CCc1ccccc1 | 7.4% | –
33 | O=C(CSc1nnc(-c2ccco2)n1Cc1ccccc1)NC(=O)NCc1ccco1 | – | 10.4 µM (active)
34 | Cc1ccc(Nc2nnc(SCc3ccccc3)s2)cc1 | -9.22% | –
35 | NC(=O)COc1ccc2c3c(c(=O)oc2c1)CCCCC3 | 25.1% | –
36 | COc1ccc(C(=O)C2CCCN(S(=O)(=O)c3cccc(C)c3)C2)c(C)c1 (stereo unspecified) | – | inactive
37 | O=C(N/N=C/c1ccc([N+](=O)[O-])o1)c1cccc(S(=O)(=O)N2CCOCC2)c1 | – | 3.7 µM (active)
38 | CCn1c(=S)sc2c(=O)n(CC(=O)Nc3cccc(Br)c3)c(C)nc21 | -6.08% | –
39 | Cc1onc(C(=O)Nc2ccc3c(c2)OCO3)c1[N+](=O)[O-] | -3.19% | –
40 | CCn1c(COc2ccccc2)nnc1SCC(=O)NCc1ccco1 | 3.66% | –
41 | CCCc1cc(=O)[nH]c2nnc(SCC(=O)Nc3nnc(SCC)s3)n12 | -12.8% | –
42 | CCOC(=O)C1=C(c2ccc(OC)cc2)C(=O)c2ccccc2C1=O | – | 2.94 µM (active)

Row | SMILES | activity change, negative = inhibition | Potency
43 | COC(=O)CN1C(=O)[C@H]2[C@@H](/C=C/c3ccccc3)N3C(=O)CN(Cc4ccccc4)C(=O)[C@@]3(Cc3ccccc3)[C@H]2C1=O | -26.2% | –
44 | Cc1cccc(N(Cc2ccccc2)C(=O)c2cc(S(=O)(=O)N3CCOCC3)ccc2F)c1 | – | 11.7 µM (active)
45 | COc1ccc(NS(=O)(=O)c2cccc(C(=O)NCCc3ccc(S(N)(=O)=O)cc3)c2)cc1 | -22% | –
46 | CC1CCN(C(=O)C2CCN(S(=O)(=O)N3CCC4(CC3)OCCO4)CC2)CC1 | -24.5% | –
47 | COc1ccc([C@@H]2[C@@H]3C(=O)N(C(C)(C)C)C(=O)[C@@H]3[C@]3(Cc4ccccc4)C(=O)N(c4cccc(Br)c4)C(=O)N23)cc1 | – | 2.62 µM (active)
48 | CC(=O)c1ccc(S(=O)(=O)NCc2nnnn2-c2ccccc2)cc1 | 4.77% | –
49 | O=C(CSc1nnnn1-c1ccc(O)cc1)c1ccc(F)cc1 | 31.6% | –
50 | CC1(c2nnc(Cc3ccccc3)o2)CC(c2ccccc2F)=NO1 (stereo unspecified) | 5.51% | –
51 | NC(=O)c1oc2ccccc2c1NC(=O)CS(=O)(=O)c1ccccc1 | 37.2% | –
52 | COc1ccccc1N1CCC(N2CCN(CC(C)(C)C)C(CCO)C2)CC1 (stereo unspecified) | -4.92% | –
53 | CCc1ccccc1NC(=S)Nc1cc(OC)c(NC(=O)C(C)C)cc1OC | -5.66% | –
54 | COc1ccc(NC(=O)NCc2ccc3c(c2)OCO3)c(OC)c1 | 1.8% | –
55 | CCc1nc2nc(C)c(NS(=O)(=O)c3ccc4c(c3)CCCC4)c(=O)n2[nH]1 | 8.15% | –
56 | COc1ccc(NC(=O)CCn2ccnc2)c(OC)c1 | 2.35% | –
57 | CCOc1ccc2nc(N(CCCN(C)C)C(=O)c3ccc(C(=O)c4ccccc4)cc3)sc2c1 | – | 10.4 µM (active)
58 | Cc1cc(N2C(=O)C3CCCN3C2c2ccc(Cl)c(Cl)c2)no1 (stereo unspecified) | 2.43% | –
59 | CC(C)CC(=O)NC(=S)NNC(=O)c1cccc([N+](=O)[O-])c1 | – | 14.7 µM (active)
60 | O=C(COC(=O)c1cc(=O)[nH]c2ccccc12)NCc1cccc(Cl)c1 | -24.3% | –
61 | COc1cc([N+](=O)[O-])ccc1NC(=O)COC(=O)CCOc1ccc(C)cc1 | -17.7% | –
